Results published in PubChem BioAssay (NCATS).
Records with an inconclusive call do not appear. Calls of active or inactive are those of the source. Calls follow the shape of the dose curve; as a rule, active = well fitted curve in the direction sought with a large enough effect; inconclusive = small, poorly fitted or top-dose-only effect, or another doubt; inactive = no such curve, though single readings can be large; an effect the other way counts as inactive or inconclusive.

Experiments:
[1] = qHTS of pediatric cancer cell lines to identify multiple opportunities for drug repurposing: Primary screen for BT-12 cells (AID 1347101); also: nearly all actives have a fitted effect of over 25% in size; also: potency is read from the fitted curve at half-maximal effect;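 as to activity change, negative = cytotoxic: plate controls were DMSO for no effect and bortezomib positive control for full effect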
Summary of the method: (§1)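 Cells (500-1,000/well) rested 5 h, then received compounds for 48 h; metabolically active cells were measured by CellTiter-Glo luminescence. Final concentrations spanned up to 46 µM (MIPE, 11-point) or 0.59 nM-46 µM (NPC, 8-point) in primary screens, 11-point in follow-ups.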

[2] = qHTS of pediatric cancer cell lines to identify multiple opportunities for drug repurposing: Primary screen for Rh18 cells (AID 1347102); also: nearly all actives have a fitted effect of over 65% in size; also: potency is read from the fitted curve at half-maximal effect; as to activity change, negative = cytotoxic: % is scaled to controls: 0 for no effect and ±100 for the full control effect
Summary of the method: (§2)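 Viability after 48 h compound treatment at 37C, 500-1,000 cells/well, read as ATP luminescence with CellTiter-Glo. Primary screens used 11-point (MIPE, 0.78 nM-46 µM) or 8-point (NPC, 0.59 nM-46 µM) final concentrations; follow-up screens used 11-point dilutions.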

[3] = qHTS of pediatric cancer cell lines to identify multiple opportunities for drug repurposing: Primary screen for OHS-50 cells (AID 1347103); also: nearly all actives have a fitted effect of over 40% in size; also: potency is read from the fitted curve at half-maximal effect;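 as to activity change, negative = cytotoxic: plate controls were DMSO neutral control for no effect and bortezomib positive control for full effect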
Summary of the method: as §1

[4] = qHTS of pediatric cancer cell lines to identify multiple opportunities for drug repurposing: Primary screen for RD cells (AID 1347104); also: nearly all actives have a fitted effect of over 55% in size; also: potency is read from the fitted curve at half-maximal effect;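 as to activity change, negative = cytotoxic: plate controls were DMSO for no effect and bortezomib for full effect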
Summary of the method: (§3)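 Primary screen of approved and investigational compounds on cells in growth media at 37 degrees C, 5% CO2. MIPE set at 11-point and NPC set at 8-point dilutions; viability scored by ATP-based luminescence at 48 hours.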

[5] = qHTS of pediatric cancer cell lines to identify multiple opportunities for drug repurposing: Primary screen for MG 63 (6-TG R) cells (AID 1347105); also: nearly all actives have a fitted effect of over 50% in size; also: potency is read from the fitted curve at half-maximal effect; as to activity change, negative = cytotoxic: % is scaled to controls: 0 for no effect and ±100 for the full control effect
Summary of the method: as §3

[6] = qHTS of pediatric cancer cell lines to identify multiple opportunities for drug repurposing: Primary screen for control Hh wild type fibroblast cells (AID 1347106);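 also: series mostly up to about 46 µM; % is scaled to controls: 0 for no effect and ±100 for the full control effect; a drop in luminescence marks cytotoxicity and a rise apparent proliferation; nearly all actives have a fitted effect of over 55% in size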
Summary of the method: as §2

[7] = qHTS of pediatric cancer cell lines to identify multiple opportunities for drug repurposing: Primary screen for Rh30 cells (AID 1347107); also: series mostly up to about 46 µM; % is scaled to controls: 0 for no effect and ±100 for the full control effect; nearly all actives have a fitted effect of over 75% in size
Summary of the method: as §2

[8] = qHTS of pediatric cancer cell lines to identify multiple opportunities for drug repurposing: Primary screen for Rh41 cells (AID 1347108); also: nearly all actives have a fitted effect of over 70% in size; also: potency is read from the fitted curve at half-maximal effect;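 as to activity change, negative = cytotoxic: series mostly up to about 46 µM; luminescence drop marks cytotoxic hits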
Summary of the method: as §3

[9] = qHTS of pediatric cancer cell lines to identify multiple opportunities for drug repurposing: Confirmatory screen for NB1643 cells (AID 1347109); also: potency is read from the fitted curve at half-maximal effect; nearly all actives have a fitted effect of over 45% in size
Summary of the method: as §2

[10] = qHTS of pediatric cancer cell lines to identify multiple opportunities for drug repurposing: Confirmatory screen for SK-N-MC cells (AID 1347111); settings: SK-N-MC cell viability;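 also: potency is read from the fitted curve at half-maximal effect; cells exposed to compound for 48 h before the readout; nearly all actives have a fitted effect of over 70% in size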
Summary of the method: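 SK-N-MC cells at 500-1,000 cells/well in growth media were pre-incubated 5 h, then exposed to compounds at 11-point dilutions for 48 h at 37 degrees C, 5% CO2. Viability was read as CellTiter-Glo luminescence.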

[11] = qHTS of pediatric cancer cell lines to identify multiple opportunities for drug repurposing: Confirmatory screen for DAOY cells (AID 1347114); also: nearly all actives have a fitted effect of over 65% in size; also: potency is read from the fitted curve at half-maximal effect; as to activity change, negative = cytotoxic: % is scaled to controls: 0 for no effect and ±100 for the full control effect
Summary of the method: (§4)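 Viability measured as metabolically active cells via CellTiter-Glo luminescence following 48 hours of compound exposure, 11-point dilutions in confirmatory testing. 500-1,000 cells/well plated 5 hours before dosing; controls were DMSO and 2.3 µM bortezomib.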

[12] = qHTS of pediatric cancer cell lines to identify multiple opportunities for drug repurposing: Confirmatory screen for NB-EBc1 cells (AID 1347115); also: nearly all actives have a fitted effect of over 45% in size; also: potency is read from the fitted curve at half-maximal effect; as to activity change, negative = cytotoxic: % is scaled to controls: 0 for no effect and ±100 for the full control effect
Summary of the method: as §2

[13] = qHTS of pediatric cancer cell lines to identify multiple opportunities for drug repurposing: Confirmatory screen for TC32 cells (AID 1347118); settings: TC32 Ewing sarcoma cells viability qHTS; also: potency is read from the fitted curve at half-maximal effect; nearly all actives have a fitted effect of over 65% in size
Summary of the method: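 Luminescent CellTiter-Glo read-out of metabolically active TC32 cells after 48 h compound exposure. Primary: MIPE 11-point, 0.78 nM–46 µM; NPC 8-point, 0.59 nM–46 µM. Confirmatory: 11-point dilutions.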

[14] = qHTS of pediatric cancer cell lines to identify multiple opportunities for drug repurposing: Confirmatory screen for control Hh wild type fibroblast cells (AID 1347121);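 also: plate controls were DMSO for no effect and bortezomib for full effect; nearly all actives have a fitted effect of over 70% in size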
Summary of the method: as §2

[15] = qHTS of pediatric cancer cell lines to identify multiple opportunities for drug repurposing: Confirmatory screen for U-2 OS cells (AID 1347122);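 also: plate controls were DMSO for no effect and bortezomib for full effect; nearly all actives have a fitted effect of over 65% in size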
Summary of the method: as §2

[16] = qHTS of pediatric cancer cell lines to identify multiple opportunities for drug repurposing: Confirmatory screen for BT-12 cells (AID 1347112); also: potency is read from the fitted curve at half-maximal effect; nearly all actives have a fitted effect of over 55% in size
Summary of the method: as §2

[17] = qHTS of pediatric cancer cell lines to identify multiple opportunities for drug repurposing: Confirmatory screen for SJ-GBM2 cells (AID 1347116); also: potency is read from the fitted curve at half-maximal effect; nearly all actives have a fitted effect of over 60% in size
Summary of the method: as §4

[18] = qHTS of pediatric cancer cell lines to identify multiple opportunities for drug repurposing: Confirmatory screen for BT-37 cells (AID 1347117); settings: BT-37 pediatric cancer cells, viability; also: potency is read from the fitted curve at half-maximal effect; nearly all actives have a fitted effect of over 55% in size
Summary of the method: as §2

O=C(O)Cc1cccc(-c2cc(CCCCCCc3ccc(O[C@H]4O[C@H](CO)[C@@H](O)[C@H](O)[C@@H]4O)c(-c4cccc(CC(=O)O)c4)c3)ccc2O[C@H]2O[C@H](CO)[C@@H](O)[C@H](O)[C@@H]2O)c1
inactive: activity change, negative = cytotoxic [1] 15.7% [at 0.745 µM] | activity change, negative = cytotoxic [2] 18.6% [at 0.597 µM] | activity change, negative = cytotoxic [3] 10.4% [at 0.73 µM] | activity change, negative = cytotoxic [4] 16.2% [at 0.597 µM] | activity change, negative = cytotoxic [5] -10.3% [at 0.597 µM] | activity change, negative = cytotoxic [6] 2.02% [at 0.597 µM] | activity change, negative = cytotoxic [7] 18.7% [at 0.597 µM] | activity change, negative = cytotoxic [8] 21.7% [at 0.597 µM]

Cc1ccc(C(=O)c2ccc(CC(=O)O)n2C)cc1
inactive: Potency [1] | Potency [2] | Potency [3] | Potency [4] | Potency [5] | Potency [6] | Potency [7] | Potency [8]

Nc1ccc(O)c(C(=O)O)c1
inactive: Potency [1] | Potency [2] | Potency [3] | Potency [4] | Potency [5] | Potency [6] | Potency [7] | Potency [8]

Cc1c(N)c(=O)n(-c2ccccc2)n1C
inactive: Potency [1] | Potency [2] | Potency [3] | Potency [4] | Potency [5] | Potency [6] | Potency [7] | Potency [8]

O=C(OCc1ccccc1)c1ccccc1
inactive: Potency [1] | Potency [2] | Potency [3] | Potency [4] | Potency [5] | Potency [6] | Potency [7] | Potency [8]

O=C(O)/C=C\C(=O)O
inactive: Potency [1] | Potency [2] | Potency [3] | Potency [4] | Potency [5] | Potency [6] | Potency [7] | Potency [8]

CCOC(=O)c1ccccc1O
active: Potency [9] 14.7 µM | Potency [10] 1.65 µM | Potency [13] 1.47 µM
inactive: Potency [1] | Potency [2] | Potency [3] | Potency [4] | Potency [5] | Potency [6] | Potency [7] | Potency [8] | Potency [11] | Potency [12] | Potency [14] | Potency [15]

CCOc1ccc2nc(S(N)(=O)=O)sc2c1
inactive: Potency [1] | Potency [2] | Potency [3] | Potency [4] | Potency [5] | Potency [6] | Potency [7] | Potency [8]

Cc1ccc(O)c(-n2nc3ccccc3n2)c1
inactive: Potency [1] | Potency [2] | Potency [3] | Potency [4] | Potency [5] | Potency [7] | Potency [8]

S=c1[nH]c2ccccc2s1
inactive: Potency [1] | Potency [2] | Potency [3] | Potency [5] | Potency [6] | Potency [7] | Potency [8]

O=C(Nc1ccc(C(=O)O)c(O)c1)c1ccccc1
inactive: Potency [1] | Potency [2] | Potency [3] | Potency [4] | Potency [5] | Potency [7] | Potency [8]

O=C(/C=C/c1ccccc1)NCCO
inactive: Potency [1] | Potency [2] | Potency [3] | Potency [4] | Potency [5] | Potency [7] | Potency [8]

CC(C)(C)c1nnc(NS(=O)(=O)c2ccc(N)cc2)s1
inactive: Potency [1] | Potency [2] | Potency [3] | Potency [4] | Potency [5] | Potency [7] | Potency [8]

COc1cccc2c1C(=O)c1c(O)c3c(c(O)c1C2=O)C[C@@](O)(C(=O)CO)C[C@@H]3O[C@H]1C[C@H](N)[C@H](O[C@@H]2CCCCO2)[C@H](C)O1
active: Potency [1] 1.55 µM | Potency [2] 15 µM | Potency [3] 0.777 µM | Potency [4] 8.41 µM | Potency [5] 0.841 µM | Potency [8] 8.41 µM | Potency [10] 1.65 µM | Potency [16] 13.1 µM | Potency [11] 11.7 µM | Potency [12] 3.29 µM | Potency [17] 14.7 µM | Potency [18] 1.17 µM | Potency [13] 0.465 µM

CNC(=O)c1c(I)c(NC(=O)CCCCC(=O)Nc2c(I)c(C(=O)O)c(I)c(C(=O)NC)c2I)c(I)c(C(=O)O)c1I
inactive: Potency [1] | Potency [2] | Potency [3] | Potency [4] | Potency [5] | Potency [7] | Potency [8]

CO[C@@]1(NC(=O)Cc2cccs2)C(=O)N2C(C(=O)O)=C(COC(N)=O)CS[C@@H]21
inactive: Potency [1] | Potency [2] | Potency [3] | Potency [4] | Potency [5] | Potency [7] | Potency [8]

CCCCC1C(=O)N(c2ccccc2)N(c2ccc(O)cc2)C1=O (stereo not given)
active: Potency [1] 5.5 µM | Potency [2] 8.41 µM | Potency [3] 11 µM | Potency [4] 6.68 µM | Potency [5] 21.1 µM | Potency [8] 5.96 µM

CCC1C(=O)OCC1Cc1cncn1C (stereo not given)
inactive: Potency [1] | Potency [2] | Potency [3] | Potency [4] | Potency [5] | Potency [7] | Potency [8]

CC(=O)c1ccc(OCC(=O)N2CCCCC2)cc1
inactive: Potency [1] | Potency [2] | Potency [3] | Potency [4] | Potency [5] | Potency [7] | Potency [8]

O=C(O)c1cc(O)c(O)c(O)c1
inactive: Potency [1] | Potency [2] | Potency [3] | Potency [4] | Potency [5] | Potency [7] | Potency [8]
